Laboratory results from PubChem BioAssay (NCATS).
Results filed as inconclusive are left out. Unmarked numbers belong to inactive results. Calls of active or inactive are those of the source. Calls come from the whole dose curve; as a rule, active = well fitted cell-killing curve with a large enough effect; inconclusive = small, poorly fitted or top-dose-only effect, or effect the other way; inactive = flat fitted curve, though single readings scatter.

Each compound was assayed on Tov112D (assay: Primary qHTS to identify gynecologic anti-cancer compounds using libraries of approved drugs and bioactive compounds (AID 1345084; note: nearly all actives have a fitted effect of over 55% in size)). Details: Gynecologic cancer cell panel viability, ATPlite luminescence, 48 h; series mostly up to 57.5 µM; activity change, negative = cytotoxicity: at the top concentration.
Outline: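 Luminescence from the ATPlite ATP-monitoring reagent indicates viable cell number; lower signal means cytotoxicity. Cells received compound 16 h after seeding and were exposed for 48 h across five concentrations.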
% is set by controls: 0 for no effect and ±100 for the full control effect; potency is the fitted concentration of half-maximal effect.

SMILES	activity change, negative = cytotoxicity [%]	Potency
COc1cc(/C=C/C(N)=O)cc(OC)c1OC	10.6	–
CNC(=O)c1c(I)c(NC(C)=O)c(I)c(C(=O)O)c1I	10.7	–
CCOC(=O)Oc1ccc(CCNC(=O)[C@H](CCSC)NC(C)=O)cc1OC(=O)OCC	-2.18	–
CCCC(=O)Nc1ccc(O)c(C(C)=O)c1	3.1	–
COC(=O)/C=C\C(=O)OC	-0.409	–
O=C(CCOCCOCCOCCOCCC(=O)Nc1c(I)cc(I)c(C(=O)O)c1I)Nc1c(I)cc(I)c(C(=O)O)c1I	-0.927	–
CC(C)(C)C1CCC(CC2=C(O)c3ccccc3C(=O)C2=O)CC1 (stereo not drawn)	5.91	–
CC(CC1c2ccccc2CCc2ccccc21)CN(C)C (stereo not drawn)	-22.1	–
CC(C)OP(=O)(CP(=O)(OC(C)C)OC(C)C)OC(C)C	3.61	–
COc1ccc2c(c1)CCCC2=O	7.6	–
CC(C)CCCC(C)NCCC(C)C (stereo not drawn)	-2.77	–
COc1ccc2cc(C=O)ccc2c1	-3.7	–
CN1CC(=O)N2[C@H](c3ccc4c(c3)OCO4)c3[nH]c4ccccc4c3C[C@@H]2C1=O	3.98	–
Oc1ccccc1-c1nnco1	6.65	–
CC(=O)c1ccc(O)c(C(N)=O)c1	0.322	–
Nc1ccc(C(=O)N2CC3CC(CN(Cc4ccccc4)C3)C2)cc1	2.46	–
O=C1Cc2cc(Cl)ccc2N1	9.3	–
C=CCNc1nc(NCC=C)nc(N2CCN(C(c3ccc(F)cc3)c3ccc(F)cc3)CC2)n1	-24.1	–
Clc1ccc2c(c1)Nc1ccccc1S2	-4.07	–

SMILES	activity change, negative = cytotoxicity [%]	Potency
CCOC(=O)c1ccc(O)c(O)c1	-21.4	–
C[C@H]1C[C@H](O)c2ccsc2S1(=O)=O	0.466	–
O=C(O)Cn1c(=O)n(Cc2ccc(Br)cc2F)c(=O)c2ccc(Cl)cc21	9.14	–
CN(C)CCCOC1(Cc2ccccc2)CCCCCC1	2.92	–
CCCCCCCCCCCCCCCCCCN(C)C	-4.16	–
O=C(O)c1ccc(OCCN2CCCCC2)cc1	5.51	–
O=c1[nH]sc2cc(Cl)ccc12	-39.8	–
CCCCCCOC(=O)NC(=N)c1ccc(NCc2nc3cc(C(=O)N(CCC(=O)OCC)c4ccccn4)ccc3n2C)cc1	1.49	–
Cc1ccc2ccc(Cl)cc2n1	7.82	–
CCCCOC(=O)CCCCCCCCC(=O)OCCCC	-1.04	–
CCC1(c2cnc[nH]2)Cc2ccccc2C1	0.286	–
COc1cc2c(cc1OC)C(=O)CC2	9.56	–
CSCC[C@H](NC(=O)[C@H](Cc1c[nH]c2ccccc12)NC(=O)CCNC(=O)OC(C)(C)C)C(=O)N[C@@H](CC(=O)O)C(=O)N[C@@H](Cc1ccccc1)C(N)=O	6.61	–
O=C(CCCl)NCCc1ccccc1	10.9	–
CC(C)=CCNc1ncnc2c1ncn2[C@@H]1O[C@H](CO)[C@@H](O)[C@H]1O	–	7.08 µM (active)
CCOC(=O)C(=O)CCc1ccccc1	8.46	–
CCCCCOc1ccccc1/C(=C\SC)n1ccnc1	-21.6	–
COc1ccc(/C(C)=C/C(=O)O)c(OC)c1	-0.769	–
O=C1c2ccccc2CCc2ccccc21	6.1	–
